Laboratory results taken from PubChem BioAssay (NCI).
This is part of a sample that, as a whole, favours compounds with a hit. Of some 83,000 tested, about 20% had one in any assay.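 The test compound was applied at a single concentration to cells in 96-well plates for 48 hours, and percent growth was recorded.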 Unmarked numbers belong to inactive results. Active and inactive are the calls of the source.

Test system: A498 renal
Experiment: NCI-60 one-dose screen, 48 h (100 = growth as untreated, 0 = no growth, -100 = all killed)
Settings: 10 µM unless noted
Procedure: Growth inhibition of the A498 human tumor cell line is measured as a screen for anti-cancer activity. Cells are grown in 96 well plates and exposed to the test compound for 48 hours. Compounds are tested at a single concentration, which is 10^-5 M for most compounds. The reported endpoint is percent growth (GI% or GIPRCNT), where numbers from 0 - 100% represent growth inhibition, and numbers from -100% - 0 represent cell death. For example, a value of 40 represents 60% growth inhibition. A value of 0 means no net growth occurred over the course of the experiment. A value of -40 indicates 40% of cells at the beginning of the experiment died by the end of the experiment. A value of -100 means all cells are dead at the end of the experiment.
NCI-60 Human Tumor Cell Lines Screen was performed using the standard one-dose NCI protocol, which is described in more detail at https://dtp.cancer.gov/discovery_development/nci-60/default.htm.
Compounds with GIPRCNT values below 10 were considered active. Activity score was based on GIPRCNT using the following formula: […]
Score is 0 for GIPRCNT values of 100 or above, 50 for GIPRCNT values of 0, and 100 for GIPRCNT values of -100.

Row | Structure (SMILES) | growth
1 | Nc1ccc(N)c2c1C(=O)c1cccc([N+](=O)[O-])c1C2=O | -73.8% (active)
2 | Cc1ccc(Nc2nc(N)nc(N)c2N=O)cc1Cl | 119%
3 | CCN(CC)CCCNc1cc(OC)cc2cccnc12 | 81.5%
4 | O=C1OCC2=C1C(c1cccc(F)c1)c1cc3c(cc1N2CCO)CCC3 (stereo not given) | 5.8% (active)
5 | COc1ccc(C2=NN3C(C2)c2cc(Br)ccc2OC3c2ccncc2)cc1 (stereo not given) | 95.6%
6 | COc1ccc(C(=O)/C=C/c2ccc(C)cc2)cc1S(N)(=O)=O | 82.7%
7 | CCCCCCC/C=N/NC(=O)c1ccc(-n2cc(-c3ccccc3)nn2)cc1 | 90.1%
8 | O=c1c2cccc3c(N4CCOCC4)ccc(c32)c2nc3ccccc3n12 | 101%
9 | CN1CCN(c2ccc(Nc3ncc4[nH]c(=O)n(Cc5ccccc5N)c4n3)cc2)CC1 | 66.4%
10 | CCN1C(=O)N(CC)C2C1NC(=S)N2/N=C/C=C/c1cccs1 (stereo not given) | 18.4%
11 | Cc1cccc(CN(Nc2ccccc2)c2ccccc2)n1 | 98%
12 | C#Cc1c(I)n(C2OC(CO[Si](C)(C)C(C)(C)C)C3OC(C)(C)OC32)c(=O)[nH]c1=O (stereo not given) | 102%
13 | O=C1/C(=C/c2cccc([N+](=O)[O-])c2)COc2ccc(O)c(O)c21 | 99.7%
14 | CCOC(=O)CCC(=O)P(=O)(O)O | 107%
15 | O=C(Cn1cc(CSc2nc3ccccc3o2)nn1)Nc1ccc([N+](=O)[O-])cc1 | 101%
16 | CCCC1Cc2cc(-n3nc(C)c4c3CC(C)(C)CC4=O)cc(NC3CCC(O)CC3)c2C(=O)N1 (stereo not given) | 37.6%
17 | CN1CCN(Cn2nc(-c3cc(Cl)cc(Cl)c3Cl)oc2=S)CC1 | 95%
18 | Cc1ccc(NC(=O)c2ccc(Nc3ncnc4c3cnn4-c3cccc(F)c3)cc2)cc1 | 80.7%
19 | Nc1ncnc2c1N=C(c1ccc([N+](=O)[O-])cc1)CC(c1ccc3c(c1)OCO3)N2 (stereo not given) | 87.4%
20 | CN1/C(=C/C=C/c2n(Cc3ccc4ccccc4c3)c(Cl)c(Cl)[n+]2Cc2ccc3ccccc3c2)Oc2ccccc21 | -77.9% (active)

Row | Structure (SMILES) | growth
21 | CNC1=C([N+](=O)[O-])C(c2ccc(OC)cc2)C(C#N)=C(c2ccc[nH]2)O1 (stereo not given) | 96.8%
22 | COc1cc2c(c(OC)c1OC)CCC(c1cccc(C(=O)Nc3ccc([N+](=O)[O-])cc3)c1)O2 (stereo not given) | 25.5%
23 | CC(=O)/C(Br)=C/c1ccc(Br)o1 | 105%
24 | CCCN1C(=O)N(CCC)C2C1NC(=S)N2/N=C/C=C/c1ccccc1OC (stereo not given) | -5.66% (active)
25 | CC(=O)O[C@H]1CC[C@@]2(C)C(=CC[C@@H]3[C@@H]2CC[C@]2(C)C(Cl)=C(c4nc5ccc(Cl)cn5c4NC(C)(C)C)C[C@@H]32)C1 | 92.8%
26 | COc1ccc(/C=N/NC(=O)Cn2nnc3ccccc32)cc1 | 98.4%
27 | CCCN1C2CCC1/C(=C\c1ccc(OC)cc1)C(=O)/C2=C/c1ccc(OC)cc1 | 80%
28 | C=C1/C(=C\C=C2/CCC[C@]3(C)[C@@H]([C@H](C)CCCC(C)(C)O)CC[C@@H]23)C[C@@H](OC(=O)CBr)C[C@@H]1O | 86.2%
29 | CNC(=O)c1cc(Oc2ccc3nc(NC(=O)c4cc(C(F)(F)F)cc(C(F)(F)F)c4)sc3c2)ccn1 | -11.4% (active)
30 | O=c1ccc2nc(-c3ccccc3)nn(-c3ccccn3)c-2c1 | 88.2%
31 | Cc1nc2ccccc2c(/C=C/c2ccc(Br)cc2)c1C(=O)/C=C/c1ccccc1 | 18%
32 | N/C(=N\c1nc2ccccc2s1)NC(=O)Nc1ccccc1 | 42.7%
33 | Cn1nc(-c2ccc(Cl)cc2)nc2c(=O)n(C)c(=O)nc1-2 | -94.8% (active)
34 | O=C(Nc1ccc(Cl)cc1)C1=NCCCCN1 | 98.6%
35 | COc1cc(/C=C/C(=O)c2ccc(-n3cc(CN4CCN(c5cc6c(cc5F)c(=O)c(C(=O)O)cn6C5CC5)CC4)nn3)cc2)cc(OC)c1OC | 34.9%
36 | COc1cc(/C=C2\C(=O)N(CCOc3cc(O)c4c(=O)cc(-c5ccccc5)oc4c3)c3ccccc32)cc(OC)c1O | 127%
37 | CC1(C)CC(=O)C2=C(C1)OC(C(=O)c1ccccc1)C2c1cccc(Oc2ccccc2)c1 (stereo not given) | 49.6%
38 | Nc1c(C(=O)c2ccc(Cl)cc2)sc(Nc2ccccc2)c1-c1nc2ccccc2s1 | 46.2%
39 | O=c1c(/C=C/c2c(O)ccc3ccccc23)nnc2sc(-c3cccc([N+](=O)[O-])c3)nn12 | 50.5%
40 | COc1ccc(-c2nc(SCCC(C)C)nc(N/N=C(/C)c3ccc(N)cc3)c2C#N)cc1 | 90.9%
